# Source: PubChem BioAssay (Broad Institute)
# SIRT5 inh = sirtuin-5 (human) deacylase inhibition; Purified SirT5, succinyl-peptide AMC, trypsin-coupled fluorescence; inhibition, % at 15 µM; 1.1% of 330,000 active; AID 652115; in the data active = inhibition above about 15%
# FGF22 binding = binders of recombinant human FGF22 by thermal shift; Q9HCT0; SYPRO orange fluorescence; percent of sucrose octasulfate shift, DMSO zero; activity (Tm shift, normalised), % at 9.99 µM; 1.5% of 340,000 active; AID 651658;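 active = mean Tm shift, scaled 0 neutral to 100 positive control, at about 1.3% or above, every replicate too, limit read from the data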
# GSIS activator = primary screen for activators of insulin secretion dependent on glucose, INS-1E cells, GLuc reporter luminescence; INS-1E GLuc reporter insulin secretion, 2-3 h; activation, % at 16.6 µM; 0.61% of 370,000 active;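 active = lowest replicate activation of at least 40%, so every replicate reaches that level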;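 note: 0% = median of neutral control wells and 100% = median of IBMX positive control wells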
# Casp6 inh = caspase-6 (human) enzyme inhibition; purified caspase-6, Z-VEID-R110 cleavage fluorescence; inhibition, % at 12.5 µM; 0.53% of 350,000 active; AID 686996;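 active = mean inhibition across replicates at least about 35%, with every replicate also reaching that limit, limit read from the data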;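 note: 0% = median of neutral control wells and 100% = no fluorescence left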
# ERAP1 HTS inh = inhibitors of human ERAP1 aminopeptidase | Q9NZ08 | recombinant ERAP1, Leu-AMC fluorescence, 60 min | inhibition, % at 10.7 µM | 0.15% of 340,000 active;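 active = mean replicate inhibition of at least 30%, or all replicates individually reaching that 30% level; inactive = mean below 30% and not every replicate reaching it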;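 note: 0% = neutral control wells and 100% = L-leucinethiol positive control wells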
# Target sequence (Q9NZ08 whole entry, looked up): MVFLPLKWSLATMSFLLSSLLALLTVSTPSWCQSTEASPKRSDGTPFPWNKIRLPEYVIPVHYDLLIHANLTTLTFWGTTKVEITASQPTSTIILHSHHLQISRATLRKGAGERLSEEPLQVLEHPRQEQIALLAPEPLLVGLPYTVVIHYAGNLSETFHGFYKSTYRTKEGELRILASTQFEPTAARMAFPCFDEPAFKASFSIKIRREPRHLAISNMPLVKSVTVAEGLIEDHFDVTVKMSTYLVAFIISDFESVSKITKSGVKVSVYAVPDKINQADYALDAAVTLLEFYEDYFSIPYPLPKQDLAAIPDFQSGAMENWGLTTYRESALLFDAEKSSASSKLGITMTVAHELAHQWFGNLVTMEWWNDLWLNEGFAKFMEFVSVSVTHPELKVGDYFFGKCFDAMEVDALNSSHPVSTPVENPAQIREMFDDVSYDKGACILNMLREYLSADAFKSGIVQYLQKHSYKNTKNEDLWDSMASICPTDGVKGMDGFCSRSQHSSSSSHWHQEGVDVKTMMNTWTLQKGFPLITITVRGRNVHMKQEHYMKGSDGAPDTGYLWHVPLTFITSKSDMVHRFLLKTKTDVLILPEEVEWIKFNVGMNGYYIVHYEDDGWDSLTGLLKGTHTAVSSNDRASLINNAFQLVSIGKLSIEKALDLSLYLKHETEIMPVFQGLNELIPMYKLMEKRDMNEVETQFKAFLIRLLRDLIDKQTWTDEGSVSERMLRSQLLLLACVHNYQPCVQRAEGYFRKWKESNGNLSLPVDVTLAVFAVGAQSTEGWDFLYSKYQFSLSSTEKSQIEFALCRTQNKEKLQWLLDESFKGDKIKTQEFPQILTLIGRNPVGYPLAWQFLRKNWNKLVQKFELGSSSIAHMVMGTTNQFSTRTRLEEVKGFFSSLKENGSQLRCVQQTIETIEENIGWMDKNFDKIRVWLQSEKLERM
# Starred values were filed as active, the others as inactive; . = not tested or not shown; ! = not confirmed by another sample. Only some compounds are listed: those with a hit (about 3.3% of all), similar ones and a draw of the others.
SMILES,SIRT5 inh,FGF22 binding,GSIS activator,Casp6 inh,ERAP1 HTS inh
COc1cccc2c1OCC(C(=O)O)C2 (centres undefined),-0.9,42.9*,0.7,3.3,2.7
O=C(Oc1ccc(/C=N/NC(=O)c2ccccn2)cc1)c1cccc(Br)c1,0.8,-0.1,43.9*,-2.9,-0.1
O=C(CN1CCOCC1)N[C@@H]1CC[C@H](CCn2cc(C3CCCCC3)nn2)O[C@@H]1CO,-0.9,-0.1,16.6,0.6,1.8
CC(C)NC(=O)Nc1ccc2c(c1)C(=O)N([C@H](C)CO)C[C@H](C)[C@@H](CN(C)S(=O)(=O)c1ccc(F)cc1)OCCCC[C@@H](C)O2,-5.8,-0.2,-3.3,0.4,2.5
CO[C@H]1CN(C)C(=O)c2cc(NS(C)(=O)=O)ccc2OC[C@@H](C)NC[C@H]1C,-0.5,.,8.3,-1.2,-3.8
C[C@@H]1CN([C@H](C)CO)C(=O)c2cc(NC(=O)Nc3ccc4c(c3)OCO4)ccc2O[C@@H](C)CCCCO[C@@H]1CN(C)C(=O)Cc1ccccc1,6.7,-0.4,7.1,0.1,-2.2
COc1ccc(NC(=O)Nc2cccc3c2O[C@H](CN(C)Cc2ccc(-c4ccccc4)cc2)[C@@H](C)CN([C@@H](C)CO)C3=O)cc1,-1.8,0.1,2.0,-3.2,0.8
CCOC(=O)c1cc(=O)nc(N)s1,.,43.4*,-14.3,-6.4,0.1
CCOC(=O)c1oc2cc(O)cc(C)c2c1C,1.4,0.1,40.0*,-0.4,-2.2
CNC[C@H](O)c1ccc(O)c(O)c1,5.5,-0.7,6.2,.,-1.0
CC(C)NC(=O)N(C)C[C@@H]1Oc2cc(C#CC(C)(C)O)ccc2S(=O)(=O)N([C@@H](C)CO)C[C@H]1C,-3.5,0.1,2.5,.,.
Cc1ccc(S(=O)(=O)N(C)C[C@H]2Oc3ccc(NC(=O)Cn4cnnn4)cc3CC(=O)N([C@@H](C)CO)C[C@H]2C)cc1,34.4*,0.2,0.0,0.3,1.5
COc1ccc(S(=O)(=O)N(C)C[C@@H]2Oc3c(NC(=O)c4ccncc4)cccc3C(=O)N([C@@H](C)CO)C[C@H]2C)cc1,16.5*,-0.4,7.7,0.1,0.6
Cc1nnc(N/N=C/c2ccccc2O)n1N,-3.3,-0.6,-44.7,50.1*,3.8
C[C@H]1CN([C@@H](C)CO)C(=O)c2cc(NC(=O)Cn3cnnn3)ccc2O[C@@H]1CN(C)S(=O)(=O)c1ccc(F)cc1,31.3*,-0.1,9.1,1.8,3.1
Cc1cccc(NC(=O)Cn2nnc3sc4c(c3c2=O)CC(C)(C)OC4)c1,1.2,0.2,-28.6,2.0,2.8
NN1C(=O)/C(=C2/Sc3ccccc3N2CCCS(=O)(=O)O)SC1=S,7.2,0.0,-0.2,55.4*,5.2
C[C@@H]1CN([C@H](C)CO)S(=O)(=O)c2ccc(-c3ccc(C#N)cc3)cc2O[C@@H]1CN(C)CC1CC1,1.8,.,3.1,-0.9,9.1
COC(CN1CCc2c(C)nc3c(C#N)cnn3c21)OC,17.3*,0.6,25.8,-2.0,5.5
Cc1cccc(N(C(=O)C(F)(F)F)C(C(=O)NC2CCCCC2)c2cccs2)c1 (centres undefined),.,.,-1.0,.,.
CCCNC(=O)N1[C@H](C#N)[C@H](c2ccccc2C2=CCCC2)[C@@H]1CO,2.1,-0.3,-7.6,0.3,2.2
CC(C)NS(=O)(=O)c1ccc(OCC(=O)Nc2cccc(F)c2)cc1,-1.3,43.3*,17.1,-1.4,-1.8
CN1C[C@@H]2C[C@@H](c3cccn3-c3nccs3)N3CCC[C@@]23C1=O,-5.3,43.4*,9.7,3.2,3.4
C[C@@H]1CCCCO[C@H](CN(C)Cc2ccc3c(c2)OCO3)[C@H](C)CN([C@H](C)CO)C(=O)c2cc(NC(=O)Nc3ccccc3)ccc2O1,2.1,-0.6,-22.3,0.0,0.4
C[C@H]1CN([C@@H](C)CO)C(=O)c2cc(C#CC3CC3)cnc2O[C@H]1CN(C)C(=O)c1ccccc1,-2.4,0.0,36.5,-0.6,0.9
SMILES,SIRT5 inh,FGF22 binding,GSIS activator,Casp6 inh,ERAP1 HTS inh
CC(=O)Nc1ccc(NC(=O)c2sc3nc4n(c(=O)c3c2C)CCCCC4)cc1,16.5*,42.8,.,1.1,1.6
O=c1c2c([N+](=O)[O-])cc([N+](=O)[O-])cc2nc2ccccn12,-4.2,0.1,5.0,5.2,-0.3
Cc1ccc(-c2csc(NC(=O)/C=C/c3ccco3)c2C(=O)O)cc1,6.9,0.0,-6.3,75.4*,11.1
Nc1cc(C(=O)OCC(=O)NCc2ccc(F)cc2)ccc1Cl,-4.1,44.0*,1.5,-3.2,-0.8
O=C(Cc1ccc(F)cc1)OCC(=O)N1CCN(S(=O)(=O)c2ccc(Cl)cc2)CC1,19.3*,-0.5,-14.9,2.7,0.1
CCc1cc2c(SCC#N)ncnc2s1,-0.5,43.0*,27.2,0.9,-2.6
Cc1ccc(NC(=O)N2CCCC2C(=O)NCC2CCCO2)cc1 (centres undefined),-3.2,43.2*,13.5,-1.3,1.8
O=C(c1cc(COc2ccc(F)cc2Cl)on1)N1CC[C@@H]2CCCC[C@H]2C1,33.7*,-0.1,17.9,-2.9,-7.2
COc1ccccc1CNC(=O)C(NS(=O)(=O)c1cccc2nsnc12)C(C)C (centres undefined),19.2*,-0.3,5.9,2.1,.
CN(Cc1ccccc1)C(=O)COC(=O)c1cncc(Br)c1,16.8*,-0.3,11.3,-2.1,0.1
Cc1nn(CC(=O)O)c(C)c1[N+](=O)[O-],5.1,0.6,6.7,1.1,12.4
C[C@H]1CCCCO[C@H](CN(C)Cc2ccc(C(F)(F)F)cc2)[C@@H](C)CN([C@@H](C)CO)C(=O)c2cc(NS(=O)(=O)c3cccs3)ccc2O1,15.7*,-0.4,-27.6,3.6,1.3
O=C(O)/C=C/C(=O)Nc1ccc(SC(F)(F)C(F)(F)C(F)(F)F)cc1,-1.9,0.8,-4.4,-0.1,3.2
O=C1CCCc2[nH]c(-c3ccccc3)nc21,0.2,42.9*,-5.7,2.2,2.1
Cc1cn(CC(C)C)c(=O)n(-c2ccccc2)c1=O,7.0,0.1,51.1*,-1.1,1.3
C[C@H](CO)N1C[C@H](C)[C@@H](CN(C)S(C)(=O)=O)Oc2ccc(NS(=O)(=O)c3cccs3)cc2C1=O,0.0,-0.3,-2.7,.,.
CC(C)(C)NC(=O)COC(=O)c1ccc(Cl)nc1,-6.5,43.3*,-16.7,1.8,2.9
CC(C)NC(=O)Nc1cccc2c1O[C@@H](CN(C)C)[C@H](C)CN(C)C2=O,.,.,1.5,.,.
CC(=O)c1nn(-c2ccc(Br)cc2)cc1C(=O)c1ccccc1,.,.,54.2*,.,.
O=[N+]([O-])c1cccnc1NCc1cccs1,-5.5,43.3*,19.4,-1.3,-1.0
N#C[C@@H]1[C@@H](c2ccccc2-c2cccc(F)c2)[C@H](CO)N1C(=O)CN1CCOCC1,.,.,7.7,.,.
CCOC(=O)C1(CCCc2ccccc2)CCN(C(=O)c2cnc(C)cn2)CC1,-1.5,44.2*,-6.5,1.6,-4.9
